Assay results from PubChem BioAssay (NCATS).
Inconclusive results are not listed. Values without a mark were called inactive. Active and inactive are the calls of the source. Calls come from the whole dose curve; as a rule, active = well fitted cell-killing curve with a large enough effect; inconclusive = small, poorly fitted or top-dose-only effect, or effect the other way; inactive = no such curve, though single readings can be large or run the other way.

Test: Viability qHTS for spleen associated tyrosine kinase inhibitor (SYKi) drug resistant MV4-11 cells (AID 1963824); note: nearly all actives have a fitted effect of over 35% in size
Conditions: SYKi-resistant MV4-11 viability, CellTiter-Glo, 72 h; series mostly up to 45 µM
In short: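 SYK-inhibitor-resistant MV4-11 AML cells were seeded at 500 per well onto compound and cultured 72 hours (37 °C, 5% CO2). CellTiter-Glo was then added, and after 10 min at room temperature, luminescence gave viability.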
Potency is the fitted concentration of half-maximal effect.

Compound	Potency	viability, % of control
CSc1cc2c(s1)c1cnn(Cc3ccccc3F)c(=O)c1n2C	inactive	
C=C1C(=C/C=C2\CCC[C@]3(C)[C@@H]([C@H](C)/C=C/[C@@H](O)C4CC4)CC[C@@H]23)C[C@@H](O)C[C@@H]1O	0.188 µM (active)	
CC1(C)[C@@H]2CC=C(CO[C@@H]3O[C@H](CO[C@@H]4OC[C@H](O)[C@H](O)[C@H]4O)[C@@H](O)[C@H](O)[C@H]3O)[C@H]1C2	inactive	
C[C@@H]1C[C@@H](O)[C@@]23CO[C@]2(CO)CCC[C@@H]3[C@@]12C[C@@H](c1ccoc1)OC2=O	inactive	
O=C(CCO[C@@H]1O[C@H](CO)[C@@H](O)[C@H](O)[C@H]1O)c1ccc(O)cc1	inactive	
Oc1ccc([C@H]2COc3cc(O)ccc3C2)cc1	13 µM (active)	
O=C(O)CCc1nccc2c1[nH]c1ccccc12	23.1 µM (active)	
CC(C)c1cc(-c2ccc(F)c3ccccc23)nc(N)n1	5.17 µM (active)	
O=C(/C=C/c1ccc(O)c(O)c1)OCc1ccccc1O[C@@H]1O[C@H](CO)[C@@H](O)[C@H](O)[C@H]1O	inactive	
Clc1ccc2ncc(-c3cccc(NC4CCNC4)n3)n2c1 (configuration not stated)	0.0103 µM (active)	
Cc1ccc(Cl)c(Nc2ccccc2C(=O)O)c1Cl	15 µM (active)	
C=C1C(=O)O[C@@H]2C3=C(C)CCC[C@]3(C)CC[C@@]12O	0.731 µM (active)	
CN(CCOc1ccc(-c2ccc3c(c2)OCO3)cc1C(C)(C)C)CC(=O)O	16.6 µM (active)	
O=C(CC1NCCC[C@H]1O)Cn1cnc2cc(Br)c(Cl)cc2c1=O (some centres not stated)	inactive	
Cc1cc(N)c2ccccc2[n+]1CCCCCCCCCC[n+]1c(C)cc(N)c2ccccc21	0.58 µM (active)	
CN1[C@@H]2CC[C@H]1CC(OC(=O)C(CO)c1ccccc1)C2 (some centres not stated)	inactive	
C=CC(=O)Nc1cccc(Nc2nc(Nc3ccccc3)ncc2C)c1	0.651 µM (active)	
CC(C)n1cnc2c(-c3cnc(N)nc3)nc(N3CCOCC3)nc21	3.17 µM (active)	
COc1ccc2c(c1O[C@H]1CCNC1)CCC2	inactive	

Compound	Potency	viability, % of control
O=C(O)c1cccc(CN2C(=O)/C(=C(\c3ccccc3)c3ccc(Cl)cc3)c3ccccc32)c1	20.6 µM (active)	
CCCCCCc1cccc(NC(=O)[C@H](N)CCP(=O)(O)O)c1		99.2% [at 9.25 µM]
NC(N)=NCCC[C@H](NC(=O)c1sccc1NS(=O)(=O)c1cccc2nsnc12)C(=O)O	inactive	
Cc1c(O)cc2c(c1O)COC1(O)CCCOC21 (configuration not stated)	inactive	
COc1c(C)c(C(=O)c2ccc(N)c(C(=O)O)c2)n2ccccc12	inactive	
COC(=O)C1C(c2ccc(O)cc2)C(C(=O)OC)C1c1ccc(O)cc1 (configuration not stated)	10.1 µM (active)	
CC(C)(C)c1ccc(S(=O)(=O)Nc2ccc(Cl)cc2C(=O)c2cc[n+]([O-])cc2)cc1	20.6 µM (active)	
O=S(=O)(/N=C/c1c(O)ccc2ccccc12)c1cccs1	inactive	
COc1ccc(C[C@H](C)NC[C@@H](O)c2ccc(O)c(NC=O)c2)cc1	inactive	
O=C(Cc1c(F)cccc1F)Nc1cc(OCc2ccc(Cl)cc2)ccn1	14.6 µM (active)	
Cn1c(=O)c(F)c(Nc2ccc(I)cc2F)c2c(=O)n(CC(O)CO)cnc21 (configuration not stated)	0.0259 µM (active)	
O=c1[nH]ccc2nc(-c3ccc(CN4CCC(c5nc(-c6ccccn6)n[nH]5)CC4)cc3)c(-c3ccccc3)cc12	9.2 µM (active)	
CC(C)(C[C@@](O)(Cc1cc2ccncc2[nH]1)C(F)(F)F)c1cc(F)ccc1O	2.31 µM (active)	
CC1(C)CC[C@]2(C(=O)O)CC[C@]3(C)C(=CCC4[C@@]5(C)C(=O)C[C@H](O)[C@@](C)(CO)C5CC[C@]43C)[C@@H]2C1 (some centres not stated)	inactive	
COc1cc(CNC(=O)CCCC/C=C/C(C)C)ccc1O	18.4 µM (active)	
C/C=C1\[C@H](O[C@@H]2O[C@H](CO)[C@@H](O)[C@H](O)[C@H]2O)OC=C(C(=O)OC)[C@H]1CC(=O)OC[C@H]1O[C@@H](OCCc2ccc(O)cc2)[C@H](O)[C@@H](O)[C@@H]1O	inactive	
C=C1C[C@@]23CC[C@@H]4[C@](C)(C(=O)O)CCC[C@@]4(C)C2=CC[C@H]1C3	inactive	
OC[C@H]1O[C@@H](O[C@H]2[C@H](OCc3ccccc3)O[C@H](CO[C@@H]3OC[C@@H](O)[C@H](O)[C@H]3O)[C@@H](O)[C@@H]2O)[C@H](O)[C@@H](O)[C@@H]1O	inactive	
